# Experimental data: PubChem BioAssay
# Activity calls are given as the source filed them.
# What was measured:
# [1] = E. coli DRC41 culture turbidity changes, primary screen, E. coli filamentation inducer project, strain DRC41, OD650, 48 h (AID 1152);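 note: E. coli MC1000 strain DRC41 lacking acrAB efflux pump and sulA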; settings: E. coli DRC41 (acrAB sulA), higher = more signal, called active from +8 up or from −8 down
# [2] = small-molecule binders of probe aLefty1, primary screen, biochemical, small-molecule microarray, 635/667 nm fluorescence (AID 1153); settings: higher = more signal;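 note: score merges spot fluorescence with signal-to-noise ratio from the scanned slide images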
# [3] = PSAC antagonists in infected red cells, primary screen, cell-based, P. falciparum Indochina, OD700, 1 h (AID 1154); settings: P. falciparum Indochina infected RBC osmotic lysis, higher = more signal, called active from +8 up or from −8 down
# [4] = PSAC antagonists in infected red cells, primary screen, cell-based, P. falciparum Indochina, OD700, 2 h (AID 1155);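 note: lysis reports solute entry through the parasite surface anion channel PSAC; channel blockers reduce lysis of infected cells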; settings: P. falciparum Indochina infected erythrocytes, osmotic lysis OD700; higher = more signal, called active from +8 up or from −8 down
# [5] = osmotic lysis modulators in infected erythrocytes, primary screen, PSAC antagonist project, cell-based, P. falciparum Indochina, OD700, 3 h (AID 1156); settings: higher = more signal, called active from +8 up or from −8 down
# [6] = PSAC antagonists in infected red cells, primary screen, cell-based, P. falciparum Indochina, OD700, 18 h (AID 1157); settings: P. falciparum Indochina infected erythrocytes, osmotic lysis OD700, 18 h; higher = more signal, called active from +8 up or from −8 down
# [7] = modulators of S6 phosphorylation in cells, primary screen, cell-based, A549, cytoblot, luminescence, serum-stimulated (AID 1158); settings: A549 phospho-S6 cytoblot, 5 h, higher = more signal;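 note: serum-stimulated A549 lung adenocarcinoma cells; signal is phosphorylated S6 detected by cytoblot immunostaining with HRP secondary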
# [8] = target: NADPH oxidase 2 (Homo sapiens) (UniProt P04839); assay: NOX2-dependent H2O2 signal modulators, primary screen, NOX inhibitor project, cell-based, HEK293-NOX2, PMA-stimulated, Amplex Red fluorescence (AID 1159); settings: 45 min, higher = more signal, called active from +8 up or from −8 down; note: test concentration not given here
# [9] = target: NADPH oxidase 4 (Homo sapiens) (UniProt Q9NPH5); assay: NOX4-dependent H2O2 signal modulators, primary screen, NOX inhibitor project, cell-based, HEK293-NOX4, tetracycline-induced, Amplex Red fluorescence (AID 1160); settings: 45 min, higher = more signal, called active from +8 up or from −8 down
# [10] = target: NADPH oxidase 5 (Homo sapiens) (UniProt Q96PH1); assay: NOX5-dependent H2O2 signal modulators, primary screen, NOX inhibitor project, cell-based, HEK293-NOX5, Amplex Red fluorescence (AID 1161); settings: HEK293-NOX5, ionomycin, 45 min, higher = more signal
# [11] = A549 cell viability effects, profiling panel, calcein-AM fluorescence, 48 h, basal (AID 1162); settings: higher = more signal; note: test concentration not given here
# [12] = adipocyte viability effects, profiling panel, cell-based, 3T3-L1 adipocytes, calcein-AM fluorescence, 48 h, basal (AID 1163); settings: 3T3-L1 adipocytes viability, higher = more signal; note: test concentration not given here
# [13] = HepG2 cell viability effects, profiling panel, calcein-AM fluorescence, 48 h, basal (AID 1164); settings: higher = more signal; note: test concentration not given here
# [14] = MM1S cell viability effects, profiling panel, calcein-AM fluorescence, 48 h, basal (AID 1165); settings: higher = more signal;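 note: viability of MM1S multiple myeloma cells under basal unstimulated conditions; test concentration not given here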
# [15] = basal RPMI8226 viability, no added stimulus, profiling panel, cell-based, calcein-AM fluorescence, 48 h, PK04 Diversity Set (AID 1166); settings: RPMI8226 myeloma viability, higher = more signal;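 note: cells grown under basal conditions without added stimulus; test concentration not given here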
# [16] = basal HepG2 mitochondrial membrane potential changes, profiling panel, cell-based, JC-1 fluorescence, 24 h, 100 nL compound (AID 1167); settings: higher = more signal; note: test concentration not given here
# [17] = basal 3T3-L1 adipocyte mitochondrial potential changes, profiling panel, cell-based, JC-1 fluorescence, 3T3-L1 adipocytes, 24 h, 100 nL compound (AID 1168); settings: JC-1 mitochondrial fluorescence, higher = more signal, called active from +8 up or from −8 down; note: test concentration not given here
# [18] = basal RPMI8226 mitochondrial membrane potential changes, profiling panel, cell-based, JC-1 fluorescence, 24 h, 100 nL compound (AID 1169); settings: RPMI8226 myeloma, JC-1 mitochondrial potential fluorescence, higher = more signal; note: test concentration not given here
# [19] = basal MM1S mitochondrial membrane potential changes, profiling panel, cell-based, JC-1 fluorescence, 24 h, 100 nL compound (AID 1170); settings: higher = more signal; note: test concentration not given here
# [20] = A549 lung cancer cell viability effects, profiling panel, resazurin fluorescence, 24 h, PK04 Diversity Set (AID 1171); settings: higher = more signal, called active from +8 up or from −8 down; note: test concentration not given here
# Chain of NADPH oxidase 5 (Homo sapiens) (Q96PH1 whole entry, looked up): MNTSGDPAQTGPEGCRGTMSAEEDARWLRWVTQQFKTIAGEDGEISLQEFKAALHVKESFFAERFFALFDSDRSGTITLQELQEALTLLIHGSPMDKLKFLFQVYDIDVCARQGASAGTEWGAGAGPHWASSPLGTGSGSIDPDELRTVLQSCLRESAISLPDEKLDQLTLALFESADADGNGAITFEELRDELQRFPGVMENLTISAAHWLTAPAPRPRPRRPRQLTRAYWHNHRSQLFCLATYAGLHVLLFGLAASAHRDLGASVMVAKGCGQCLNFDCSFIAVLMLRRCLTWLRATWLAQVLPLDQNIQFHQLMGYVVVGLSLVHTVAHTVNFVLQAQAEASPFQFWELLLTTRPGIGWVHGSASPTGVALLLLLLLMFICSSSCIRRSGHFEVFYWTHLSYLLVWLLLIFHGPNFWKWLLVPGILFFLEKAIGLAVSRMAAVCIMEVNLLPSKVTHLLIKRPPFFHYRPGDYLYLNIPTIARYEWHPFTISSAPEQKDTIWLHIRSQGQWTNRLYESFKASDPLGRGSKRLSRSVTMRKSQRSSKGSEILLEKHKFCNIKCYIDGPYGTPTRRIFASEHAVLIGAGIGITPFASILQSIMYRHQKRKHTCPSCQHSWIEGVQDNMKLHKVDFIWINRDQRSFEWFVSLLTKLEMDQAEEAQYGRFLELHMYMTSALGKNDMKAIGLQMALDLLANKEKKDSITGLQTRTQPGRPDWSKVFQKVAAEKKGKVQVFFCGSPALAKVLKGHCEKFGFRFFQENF
# Chain of NADPH oxidase 4 (Homo sapiens) (Q9NPH5 whole entry, looked up): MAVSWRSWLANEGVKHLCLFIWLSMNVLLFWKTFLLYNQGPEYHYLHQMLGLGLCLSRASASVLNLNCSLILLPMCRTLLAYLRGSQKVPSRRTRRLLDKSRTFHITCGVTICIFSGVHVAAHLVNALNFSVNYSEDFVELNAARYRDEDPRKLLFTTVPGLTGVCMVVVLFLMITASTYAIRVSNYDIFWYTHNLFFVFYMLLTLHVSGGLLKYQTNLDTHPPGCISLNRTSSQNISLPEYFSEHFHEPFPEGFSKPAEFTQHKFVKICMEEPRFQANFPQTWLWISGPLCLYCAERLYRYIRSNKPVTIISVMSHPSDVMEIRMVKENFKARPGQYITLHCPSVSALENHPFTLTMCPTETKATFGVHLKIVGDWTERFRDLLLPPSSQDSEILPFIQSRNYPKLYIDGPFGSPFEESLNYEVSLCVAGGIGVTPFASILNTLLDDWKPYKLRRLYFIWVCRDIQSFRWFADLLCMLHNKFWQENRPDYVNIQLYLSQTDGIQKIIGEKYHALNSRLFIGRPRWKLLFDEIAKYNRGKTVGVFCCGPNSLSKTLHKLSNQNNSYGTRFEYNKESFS
# Chain of NADPH oxidase 2 (Homo sapiens) (P04839 whole entry, looked up): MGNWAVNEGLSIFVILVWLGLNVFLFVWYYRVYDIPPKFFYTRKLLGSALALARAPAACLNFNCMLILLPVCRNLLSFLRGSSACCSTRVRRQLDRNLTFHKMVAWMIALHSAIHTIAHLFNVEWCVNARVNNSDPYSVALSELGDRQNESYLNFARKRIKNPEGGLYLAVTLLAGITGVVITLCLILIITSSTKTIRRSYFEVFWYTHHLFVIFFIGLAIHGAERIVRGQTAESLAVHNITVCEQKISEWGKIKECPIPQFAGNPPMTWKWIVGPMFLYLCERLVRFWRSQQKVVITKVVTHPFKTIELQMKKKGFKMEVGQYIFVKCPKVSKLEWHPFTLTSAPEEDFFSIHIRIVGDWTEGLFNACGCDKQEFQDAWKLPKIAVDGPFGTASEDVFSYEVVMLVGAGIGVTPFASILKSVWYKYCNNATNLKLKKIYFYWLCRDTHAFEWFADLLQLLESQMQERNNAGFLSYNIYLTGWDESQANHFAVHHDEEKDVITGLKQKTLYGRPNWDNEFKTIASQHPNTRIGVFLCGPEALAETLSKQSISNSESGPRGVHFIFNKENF
Compound,z-score [1],composite z-score [2],z-score [3],z-score [4],z-score [5],z-score [6],z-score [7],z-score [8],z-score [9],z-score [10],z-score [11],z-score [12],z-score [13],z-score [14],z-score [15],z-score [16],z-score [17],z-score [18],z-score [19],z-score [20]
CCOC(=O)C[C@H]1[C@H](OC(=O)c2ccc(-c3ccccc3)cc2)[C@@H](NC(=O)c2ccc3ccccc3c2)c2cc(OCCCO)ccc2N1C(=O)c1ccccc1,-0.966 (inactive),0.0691,0.398 (inactive),0.134 (inactive),-0.337 (inactive),0.407 (inactive),0.263,-2.38 (inactive),-1.62 (inactive),-0.532,-0.9,0.237,-0.307,-0.438,-0.322,0.762,-0.0421 (inactive),0.483,-0.108,0.231 (inactive)
O=C(NCCO)C1=C[C@H](Oc2ccccc2I)[C@@H](O)[C@H](NCc2ccc(F)cc2)C1,-1.76 (inactive),-0.338,5.38 (inactive),1.82 (inactive),1.33 (inactive),1.11 (inactive),0.436,0.71 (inactive),-0.89 (inactive),-3.29,0.576,2.37,-0.793,-0.217,-1.26,-0.574,0.471 (inactive),0.391,0.185,-1.45 (inactive)
CC(C)CNC(=O)[C@@]1(C)c2ccccc2C(=O)N(Cc2cc(F)cc(C(F)(F)F)c2)[C@H]1c1ccc(CO)cc1,-0.144 (inactive),0.163,2.26 (inactive),0.684 (inactive),0.33 (inactive),0.253 (inactive),0.0857,-0.152 (inactive),0.261 (inactive),-0.364,-0.0148,1.32,-0.49,0.545,0.594,0.455,-0.175 (inactive),-0.638,0.0607,0.906 (inactive)
O=C(NCC(F)(F)F)[C@@H]1c2ccccc2C(=O)N(CC23CC4CC(CC(C4)C2)C3)[C@H]1c1ccc(CO)cc1,1.17 (inactive),0.0585,0.75 (inactive),-0.399 (inactive),-0.2 (inactive),-0.264 (inactive),3.83,0.49 (inactive),-0.0154 (inactive),0.19,1.5,1.27,2.14,-0.347,0.777,1.08,-0.154 (inactive),0.417,-0.457,0.637 (inactive)
COCCOC(=O)N1C(=O)[C@@]2(c3cc(C#CC4(O)CCCCCC4)ccc31)[C@H](c1ccccc1OCCO)N1[C@H](c3ccccc3)[C@H](c3ccccc3)OC(=O)[C@H]1[C@@H]2C(=O)N1CCCCCCC1,0.499 (inactive),2.49,0.257 (inactive),0.755 (inactive),0.196 (inactive),0.653 (inactive),0.119,0.297 (inactive),0.104 (inactive),1.13,-0.971,0.723,0.818,-1.45,-1.99,-0.286,0.454 (inactive),-0.557,-1.34,-0.141 (inactive)
COc1ccc(C#Cc2ccc3c(c2)[C@]2(C(=O)N3)[C@H](C(=O)Nc3nc4ccccc4s3)[C@H]3C(=O)O[C@H](c4ccccc4)[C@H](c4ccccc4)N3[C@@H]2c2ccc(OCCO)cc2)cc1,-0.368 (inactive),-0.0186,2.85 (inactive),1.41 (inactive),-0.521 (inactive),0.81 (inactive),0.13,0.578 (inactive),0.0813 (inactive),-1.04,-0.255,0.183,0.044,-2.63,-0.988,-3.48,-1.95 (inactive),-1.21,-2.1,0.135 (inactive)
COCCOC(=O)N1C(=O)[C@@]2(c3ccccc31)[C@H](C(N)=O)[C@H]1C(=O)O[C@H](c3ccccc3)[C@H](c3ccccc3)N1[C@@H]2c1ccc(OCCO)cc1,1.15 (inactive),0.196,3.76 (inactive),0.527 (inactive),-0.535 (inactive),0.436 (inactive),-0.211,-0.555 (inactive),1.1 (inactive),0.00857,-0.429,0.452,-0.363,-0.198,0.711,-0.914,0.055 (inactive),-0.112,-0.523,0.574 (inactive)
COc1ccc(CCNC(=O)[C@@]2(Sc3ccc(C)cc3)CC(=O)N(C(C)C)[C@@H]2c2ccc(CO)cc2)cc1,-0.58 (inactive),0.0391,2.36 (inactive),0.741 (inactive),0.152 (inactive),0.549 (inactive),-0.21,-0.575 (inactive),-1.16 (inactive),-2.03,0.353,0.356,-0.453,-0.169,0.0991,-0.41,0.0372 (inactive),0.043,0.277,-0.107 (inactive)
